{"source": "PubChem BioAssay (Tox21)", "note": "Several values for one entry are separate records, joined by “and”; a condition that tells them apart may be missing. Equal values may be shown once. Results filed as inconclusive are left out. A call without a number means that no potency is given here. Activity calls are given as the source filed them. Calls come from the whole dose curve; as a rule, active = well fitted cell-killing curve with a large enough effect in the repeat runs; inconclusive = weak or mixed curves, or effect the other way; inactive = flat fitted curve, though single readings scatter. Potency is the fitted concentration of half-maximal effect."}
{"test": "qHTS assay to identify small molecule agonists of the estrogen receptor beta (ER-beta) signaling pathway - cell viability counter screen (AID 1259380); note: nearly all actives have a fitted effect of over 30% in size", "conditions": "ER-beta-bla HEK293T viability, CellTiter-Glo luminescence, 16 h; series mostly up to 92.4 µM", "text": "National Center for Advancing Translational Sciences [NCATS]\nNIH Chemical Genomics Center [NCGC]\nU.S. Environmental Protection Agency [EPA]\nNational Institutes of Environmental Health Sciences [NIEHS]\nNational Toxicology Program [NTP]\nU.S. Food and Drug Administration [FDA]\nEstrogen receptor (ER), a nuclear hormone receptor, plays an important role in development, metabolic homeostasis and reproduction. Two subtypes of ER, ER-alpha and ER-beta, have similar expression patterns with some uniqueness in both types. Endocrine disrupting chemicals (EDCs) and their interactions with steroid hormone receptors like ER causes disruption of normal endocrine function. To identify the compounds that activate ER signaling, an ER beta-UAS-bla GripTite cell line (Life Technologies, Madison, WI, USA) containing a beta-lactamase reporter gene under the control of an UAS response element was used to screen Tox21 10K compound library. The cytotoxicity of the Tox21 compound library against the ER-beta-bla cell line was tested in parallel by measuring the cell viability using CellTiter-Glo assay in the same wells.\nTox21 Assay Protocol Summary:\nER-beta-UAS-bla HEK293T cells were dispensed at 2,000 cells/5 uL of assay medium containing 2% charcoal stripped FBS per well into black wall/clear-bottom 1536-well plates using a Multidrop Combi (ThermoFisher Scientific, Waltham, MA) dispenser. After the assay plates were incubated at a 37C and 5% CO2 for 6 hr, 23 nL of compounds dissolved in DMSO, positive controls or DMSO only was transferred to the assay plate by a Pintool station (Kalypsys, San Diego, CA). The plates were incubated at 37C and 5% CO2 for 16 hr. Then 1 uL of LiveBLAzerTM B/G FRET substrate was added using a BioRAPTR FRD (Flying Reagent Dispenser, Aurora Discovery, San Diego, CA) and then the plates were incubated at room temperature for 2 hours, and fluorescence intensity was measured by an Envision plate reader (PerkinElmer, Shelton, CT). For cell viability readout that measures cytotoxicity, 4 uL/well of CellTiter-Glo reagent was added into the assay plates using a FRD. After 30 min incubation at room temperature, the luminescence intensity in the plates was measured using a ViewLux (PerkinElmer) plate reader."}
{"molecule": "CCC[N+](CCC)(CCC)CCC", "Potency": "inactive"}
{"molecule": "C=CCc1ccccc1O", "Potency": "inactive"}
{"molecule": "O=CC=O", "Potency": "inactive"}
{"molecule": "CCCCCCCCCCCCN(C)C", "Potency": "inactive"}
{"molecule": "c1ccc2c(c1)sc1ccccc12", "Potency": "inactive"}
{"molecule": "O=C(Cl)OCCOCCOC(=O)Cl", "Potency": "inactive"}
{"molecule": "CCOC(C(=O)OCCN(C)C)(c1ccccc1)c1ccccc1", "Potency": "inactive"}
{"molecule": "O=C(O)CCCOc1ccc(Cl)cc1Cl", "Potency": "inactive"}
{"molecule": "CC(C)OC(=O)Cc1ccccc1", "Potency": "inactive"}
{"molecule": "COc1cc(C[C@@H](C)N)c(OC)cc1Br", "Potency": "35.3 µM (active)"}
{"molecule": "CCCCCCCCCCCC[N+](C)(C)CCOc1ccccc1", "Potency": "21.7 µM (active) and 11.9 µM (active)"}
{"molecule": "CN1C(=O)CN=C(c2ccccc2)c2cc([N+](=O)[O-])ccc21", "Potency": "inactive"}
{"molecule": "O=C(CCl)CCl", "Potency": "inactive"}
{"molecule": "O=C(O)C(F)(F)C(F)(F)C(F)(F)C(F)(F)C(F)(F)F", "Potency": "inactive"}
{"molecule": "Clc1ccc(Cl)c(Cl)c1", "Potency": "inactive"}
{"molecule": "COc1ccc2c(c1OC)C(=O)O[C@H]2[C@@H]1c2cc3c(cc2CCN1C)OCO3", "Potency": "inactive"}
{"molecule": "COc1ccccc1N1CCNCC1", "Potency": "inactive"}
{"molecule": "Cc1nc2ccccc2c(=O)n1-c1ccccc1Cl", "Potency": "inactive"}
{"molecule": "CC1(C)[C@H](C(=O)O[C@H](C#N)c2cccc(Oc3ccccc3)c2)[C@@H]1C=C(Br)Br", "Potency": "inactive"}
{"molecule": "OCCCl", "Potency": "inactive"}
{"molecule": "CC(C)(C#N)C(C)(C)C#N", "Potency": "inactive"}
{"molecule": "O=S(=O)(Cl)Cl", "Potency": "inactive"}
{"molecule": "CC(C)[C@@H](C(=O)O[C@@H](C#N)c1cccc(Oc2ccccc2)c1)c1ccc(Cl)cc1", "Potency": "inactive"}
{"molecule": "CCCCCCCCn1sccc1=O", "Potency": "30.7 µM (active) and 28.6 µM (active)"}
{"molecule": "O=C1CC[C@@]2(O)[C@H]3Cc4ccc(O)c5c4[C@@]2(CCN3CC2CC2)[C@H]1O5", "Potency": "inactive"}
{"molecule": "CON(C)C(=O)Nc1ccc(Cl)cc1", "Potency": "inactive"}
{"molecule": "NCCc1cc(O)c(O)cc1O", "Potency": "inactive"}
{"molecule": "CCCC[N+](CCCC)(CCCC)CCCC", "Potency": "inactive"}
{"molecule": "NC(=S)c1c(Cl)cccc1Cl", "Potency": "inactive"}
{"molecule": "OCCSSCCO", "Potency": "inactive"}
{"molecule": "C[C@H]1[C@@H]2Cc3ccc(O)cc3[C@@]1(C)CCN2C", "Potency": "inactive"}
{"molecule": "OCC1CO1", "note": "(stereo not given)", "Potency": "inactive"}
{"molecule": "Nc1ccccc1C(=O)OCCc1ccccc1", "Potency": "9.73 µM (active) and 7.7 µM (active)"}
{"molecule": "CCOP(=O)(O)C(N)=O", "Potency": "inactive"}
{"molecule": "Cc1nnc(-c2ccccc2)c(=O)n1N", "Potency": "inactive"}
{"molecule": "COC1CC(=C(c2cccs2)c2cccs2)C[N+](C)(C)C1", "note": "(stereo not given)", "Potency": "inactive"}
{"molecule": "COc1cc(CC(C)N)c(OC)cc1Br", "note": "(stereo not given)", "Potency": "63.2 µM (active)"}
{"molecule": "C=CC(C)(CCC=C(C)C)OC(=O)c1ccccc1N", "note": "(stereo not given)", "Potency": "inactive"}
{"molecule": "CCCC1CCCCN1", "note": "(stereo not given)", "Potency": "inactive"}
{"molecule": "C=C(Cl)Cl", "Potency": "inactive"}
